From PubChem BioAssay
The source made the active and inactive calls.

Key:
[1] = A549 cell viability effects, profiling panel, calcein-AM fluorescence, 48 h, basal (AID 1162); conditions: higher = more signal
[2] = adipocyte viability effects, profiling panel, cell-based, 3T3-L1 adipocytes, calcein-AM fluorescence, 48 h, basal (AID 1163); conditions: 3T3-L1 adipocytes viability, higher = more signal
[3] = HepG2 cell viability effects, profiling panel, calcein-AM fluorescence, 48 h, basal (AID 1164); conditions: higher = more signal
[4] = MM1S cell viability effects, profiling panel, calcein-AM fluorescence, 48 h, basal (AID 1165); conditions: higher = more signal;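 further: viability of MM1S multiple myeloma cells under basal unstimulated conditions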
[5] = basal RPMI8226 viability, no added stimulus, profiling panel, cell-based, calcein-AM fluorescence, 48 h, PK04 Diversity Set (AID 1166); conditions: RPMI8226 myeloma viability, higher = more signal;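 further: cells grown under basal conditions without added stimulus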
[6] = basal HepG2 mitochondrial membrane potential changes, profiling panel, cell-based, JC-1 fluorescence, 24 h, 100 nL compound (AID 1167); conditions: higher = more signal
[7] = basal 3T3-L1 adipocyte mitochondrial potential changes, profiling panel, cell-based, JC-1 fluorescence, 3T3-L1 adipocytes, 24 h, 100 nL compound (AID 1168); conditions: JC-1 mitochondrial fluorescence, higher = more signal, called active from +8 up or from −8 down
[8] = basal RPMI8226 mitochondrial membrane potential changes, profiling panel, cell-based, JC-1 fluorescence, 24 h, 100 nL compound (AID 1169); conditions: RPMI8226 myeloma, JC-1 mitochondrial potential fluorescence, higher = more signal
[9] = basal MM1S mitochondrial membrane potential changes, profiling panel, cell-based, JC-1 fluorescence, 24 h, 100 nL compound (AID 1170); conditions: higher = more signal
[10] = A549 lung cancer cell viability effects, profiling panel, resazurin fluorescence, 24 h, PK04 Diversity Set (AID 1171); conditions: higher = more signal, called active from +8 up or from −8 down
Further: test concentration not given here.

| Structure (SMILES) | z-score [1] | z-score [2] | z-score [3] | z-score [4] | z-score [5] | z-score [6] | z-score [7] | z-score [8] | z-score [9] | z-score [10] |
| --- | --- | --- | --- | --- | --- | --- | --- | --- | --- | --- |
| CC[C@@H]1C=C(C(=O)O)[C@H](c2ccccc2)N1S(=O)(=O)c1ccc(C)cc1 | -0.71 | -1.48 | -1.22 | -0.0502 | -0.674 | -0.93 | -0.703 (inactive) | 0.77 | -0.76 | -0.687 (inactive) |
| CC1=C2[C@@H](CCc3ccccc3)OB(O)C[C@@H]2[C@@H]2C(=O)N(C)C(=O)[C@@H]2C1 | -0.0116 | 0.417 | -0.21 | -2.12 | 0.339 | -1.18 | -0.467 (inactive) | -0.519 | -0.423 | 0.0857 (inactive) |
| COc1cc2c(cc1O)C(c1cccs1)N(Cc1cc3c(cc1Br)OCO3)CC2 (stereo not given) | -1.67 | -0.406 | -3.83 | -3.19 | -4.43 | -3.57 | -0.0381 (inactive) | -0.976 | -0.488 | -0.741 (inactive) |
| Cc1ccc(S[C@]2(C(=O)NCCN3CCOCC3)CC(=O)N(Cc3ccccc3Cl)[C@@H]2c2ccc(CO)cc2I)cc1 | 0.932 | -0.0217 | 0.995 | -1.62 | -3.01 | 1.53 | -0.272 (inactive) | -0.151 | -1.87 | -0.817 (inactive) |
| COc1ccc(C#Cc2ccc3c(c2)[C@]2(C(=O)N3)[C@H](c3ccc(OCCO)cc3)N3[C@H](c4ccccc4)[C@H](c4ccccc4)OC(=O)[C@H]3[C@@H]2C(=O)NC[C@H](O)c2ccccc2)cc1 | 0.357 | -0.177 | 1.08 | 0.373 | -1.46 | -1.04 | 4.7 (inactive) | -0.808 | -1.4 | 0.0652 (inactive) |
| C[N+](C)(C)CCCC[C@@H]1NC(=O)[C@@H]2C[C@H](C(=O)NCCCCCCN)[C@H](c3cccc(OCCO)c3)N2C1=O | -0.148 | 1 | 0.649 | 0.651 | -0.013 | 0.746 | -0.17 (inactive) | -0.711 | 0.246 | -0.518 (inactive) |
| COC(=O)[C@@]1(Cc2ccccc2)[C@H]2c3cc(C(=O)N4CCCC4)n(CCc4ccccn4)c3C[C@H]2CN1C(=O)c1ccccc1 | -1.16 | 1.13 | -0.503 | -1.59 | -1.32 | 0.571 | 0.533 (inactive) | -0.272 | -0.618 | 0.523 (inactive) |
| COC(=O)C1(CC(C)C)C=C2C(=C(c3ccccc3)C(=O)C2C)CN1 (stereo not given) | -0.837 | -0.16 | 0.0661 | 0.601 | -0.12 | 0.0103 | -1.81 (inactive) | -0.604 | -1.1 | -0.614 (inactive) |
| Cc1ccc(F)cc1S(=O)(=O)N[C@@H]1CCN(Cc2ccc(Br)cc2)C1 | -0.0023 | -1.01 | -0.65 | -1.24 | -1.29 | 0.261 | 0.0995 (inactive) | -0.645 | -0.555 | 0.728 (inactive) |
| COC(=O)[C@]1(CCS(=O)(=O)c2ccccc2)N=C(c2ccc(OCCCO)cc2)O[C@@H]1c1ccccc1N=[N+]=[N-] | -1.49 | 1.78 | -2.18 | -2.8 | -3.33 | 0.811 | -0.294 (inactive) | -1.13 | 0.546 | -3.46 (inactive) |
| COc1ccc([Si](C)(C)[C@H]2[C@H](CC(=O)N3CCC[C@H]3CO)O[C@@]3(C(=O)N(Cc4ccc(N5CCOC5=O)cc4)c4ccccc43)[C@@H]2C)cc1 | -0.585 | 0.722 | -0.557 | -2.27 | -3.98 | 2.41 | 0.388 (inactive) | -1.06 | -0.325 | 0.0083 (inactive) |
| CCCC=C(CCC)[C@@H](NP(=O)(c1ccccc1)c1ccccc1)c1ccc(-c2ccccc2)cc1 | -1.51 | -0.933 | -1.47 | -1.67 | -2.96 | -4.76 | 0.74 (inactive) | -0.343 | -2.36 | 0.647 (inactive) |
| CCCCCN1CC=CC23O[C@@H]4/C=C\CCC(C)OC(=O)C4[C@H]2C(=O)N(C(CO)C(C)C)[C@@H]3C1=O (stereo not given in full) | -0.588 | 0.214 | -0.272 | 1.82 | 0.216 | -0.224 | -0.0517 (inactive) | 0.699 | -0.577 | 0.829 (inactive) |
| [N-]=[N+]=NCc1ccccc1[C@H]1OC(c2ccc(OCCCO)cc2)=N[C@@]1(Cc1ccccc1N=[N+]=[N-])C(=O)NCC(O)CO (stereo not given in full) | -0.471 | 0.517 | -0.353 | -3.22 | -3.36 | -0.504 | -0.618 (inactive) | -0.962 | -0.934 | 0.286 (inactive) |
